Common to all, as to format: functional
Experiment [1] deals with Plasmodium falciparum. Kind of experiment: GSK_TCMDC: Inhibition of Plasmodium falciparum 3D7 in whole red blood cells, using parasite LDH activity as an index of growth. Test compounds present at 2uM.
The test system of experiment [2] is Plasmodium falciparum. Kind of experiment: GSK_TCMDC: Inhibition of Plasmodium falciparum Dd2 in whole red blood cells, using parasite LDH activity as an index of growth. Test compounds present at 2uM.
For another experiment, the system named is HepG2. Briefly: GSK_TCMDC: Percent inhibition of human HepG2 cell line. Test compounds present at 10uM.

“And” between values parts separate entries of the source, which are not always exact repeats. Identical values can stand only once.

Consider 30 molecules from ChEMBL document CHEMBL1157539, “Thousands of chemical starting points for antimalarial lead identification” (Nature, 2010).

As usually defined, the Inhibition is how much of the control response was suppressed. The low end stands for a response near the control, the high end for a response far below the control.

Take `CCc1nc(N)nc(N)c1-c1ccc(F)cc1`: the Inhibition with Plasmodium falciparum [1] is 96%; in the experiment on Plasmodium falciparum [2], 0%; in the experiment on HepG2, 52%.

Turning to `CCCNC(=O)c1cncc(-c2ccc(CNC3Cc4ccccc4C3)cc2)c1.O=C(O)C(F)(F)F`, the Inhibition in the experiment on Plasmodium falciparum [1] was 97%; with Plasmodium falciparum [2], 21%; with HepG2, 9%.

Take `CC(C)(C)c1cc(C(=O)N2CCC(c3ccccn3)CC2)n(Cc2ccccc2)n1`: the Inhibition stood at 96% in the experiment with Plasmodium falciparum [1], 90% in the experiment on Plasmodium falciparum [2] and 3% with HepG2.

On to `COc1ccc(-c2ccc(NC(=O)c3cccc(C#N)c3)cc2)cc1CN1CCCN(C)CC1.O=C(O)C(F)(F)F`, for which the Inhibition in the experiment on Plasmodium falciparum [1] is on record as 100%; in the experiment on Plasmodium falciparum [2], 70%; with HepG2 it was 26%.

For the molecule `CCOC(=O)c1ccc(NC(=O)N[C@H]2CCN(CCCCCNC(=O)/C=C/c3ccc(Cl)c(Cl)c3)C2)cc1`, the Inhibition with Plasmodium falciparum [1] was 98%; in the experiment with Plasmodium falciparum [2], 1%; with HepG2 it was 21%.

For the molecule `NCc1cccc(-c2cccc(CNC3CCN(Cc4ccccc4)CC3)c2)c1.O=C(O)C(F)(F)F`, the Inhibition was found to be 100% in the experiment on Plasmodium falciparum [1], 45% with Plasmodium falciparum [2] and 9% in the experiment with HepG2.

As for `COc1ccc(Cc2nc3c(n2C(C)=O)SC(c2ccc(Cl)c(Cl)c2)=NN3C(C)=O)cc1`, the Inhibition in the experiment on Plasmodium falciparum [1] was determined as 94%; in the experiment with Plasmodium falciparum [2], 22%; with HepG2, 0%.

Consider `Cc1[nH]c2ccc(-c3ccccc3)cc2c(=O)c1Br`, for which the Inhibition stood at 97% with Plasmodium falciparum [1], 97% in the experiment on Plasmodium falciparum [2] and 0% with HepG2.

As to `CNC(=O)Cc1ccc(C(=O)Nc2cccc(-c3ccc(-c4nc5cccc(C)c5[nH]4)s3)c2)cc1`, the Inhibition in the experiment on Plasmodium falciparum [1] was determined as 91%; with Plasmodium falciparum [2], 25%; in the experiment with HepG2, 66%.

For `Cc1n[nH]c(C)c1C1CCN(CC2CCC(NC(=O)/C=C/c3ccc(Cl)c(Cl)c3)CC2)CC1` (stereo not given), the Inhibition in the experiment with Plasmodium falciparum [1] was 100%; in the experiment with Plasmodium falciparum [2], 53%; in the experiment with HepG2, 15%.

With `O=C(NC1CCN(Cc2ccccc2)CC1)c1cc(C(=O)NC2CCN(Cc3ccccc3)CC2)cc(C(=O)NC2CCN(Cc3ccccc3)CC2)c1`, the Inhibition with Plasmodium falciparum [1] was 100%; in the experiment with Plasmodium falciparum [2] it was 100%; in the experiment with HepG2, 13%.

As for `CC(C)(C)C(=O)Nc1ccccc1Oc1ccc(Cl)cc1`, the Inhibition in the experiment with Plasmodium falciparum [1] is 92%; with Plasmodium falciparum [2], 96%; in the experiment on HepG2, 54%.

As to `CCC[C@@H]([C@@H](CC(C)C)C(=O)N[C@@H](CCCNc1nccc(C(F)(F)F)n1)C(=O)Nc1nccs1)N(O)C=O`, the results for the Inhibition in the experiment on Plasmodium falciparum [1], with Plasmodium falciparum [2] and in the experiment with HepG2 were 99%, 98% and 0%, respectively.

On to `Cc1ccc(NC(=O)C(C)Sc2nnc(-c3ccccc3Br)[nH]2)cc1` (stereo not given), for which the results for the Inhibition in the experiment with Plasmodium falciparum [1], with Plasmodium falciparum [2] and in the experiment with HepG2 were 89%, 90% and 2%, respectively.

For the molecule `Cc1nnsc1C(=O)Nc1cccc(-c2cccc(-c3nc4cc(C(F)(F)F)ccc4[nH]3)c2)c1`, the Inhibition in the experiment with Plasmodium falciparum [1] was determined as 100%; in the experiment with Plasmodium falciparum [2], 100%; with HepG2, 70%.

With `COc1ccc(C(=O)Nc2ccc(-c3ccc([N+](=O)[O-])cc3)cc2)cc1CCCN(C)C.Cl`, the Inhibition with Plasmodium falciparum [1] is recorded as 98%; in the experiment with Plasmodium falciparum [2], 9%; in the experiment with HepG2, 20%.

For `COCCNCc1ccc(-c2ccc(CNc3ccc4ncccc4c3)cc2)cc1.O=C(O)C(F)(F)F`, the Inhibition in the experiment on Plasmodium falciparum [1] came out at 85%; with Plasmodium falciparum [2], 4%; in the experiment on HepG2, 41%.

For the molecule `Cc1[nH]c(C)c(-c2ccc(Oc3ccc(OC(F)(F)F)cc3)cc2)c(=O)c1Br`, the Inhibition was 96% with Plasmodium falciparum [1]; 97% and 95% in the experiment on Plasmodium falciparum [2]; 0% in the experiment with HepG2.

Consider `O=c1[nH]c2c(cc1CNC1CCCCC1)c(-c1cccc(F)c1)nn2-c1ccccc1`, for which the figures for the Inhibition in the experiment on Plasmodium falciparum [1], with Plasmodium falciparum [2] and with HepG2 were 95%, 89% and 6%, respectively.

Consider `CCCCCCN1CCN(Cc2cccc(NC(=O)c3cccc(OCC)c3)c2)CC1.O=C(O)C(F)(F)F`, for which the Inhibition was 85% in the experiment on Plasmodium falciparum [1], 48% in the experiment with Plasmodium falciparum [2] and 65% with HepG2.

In the case of `CCCCCNc1nc(Nc2ccccc2C)nc2ccccc12.Cl`, the Inhibition stood at 100% in the experiment on Plasmodium falciparum [1], 30% in the experiment with Plasmodium falciparum [2] and 5% in the experiment with HepG2.

Regarding `Cn1c(Nc2cc(C(C)(C)C)on2)nc2cc(Nc3ccnc(Nc4cccc(S(=O)(=O)N5CCOCC5)c4)n3)ccc21`, the Inhibition worked out at 100% in the experiment on Plasmodium falciparum [1], 96% with Plasmodium falciparum [2] and 32% in the experiment on HepG2.

In the case of `CN(c1ccc(NC(=O)Nc2cccc(Cl)c2)cc1)c1ccnc(N)n1.Cl`, the figures for the Inhibition in the experiment on Plasmodium falciparum [1], with Plasmodium falciparum [2] and with HepG2 were 100%, 40% and 75%, respectively.

For the molecule `Cc1ccc(CNC(=N)NC(=O)c2nc(Cl)c(NCc3ccc(Cl)cc3)nc2N)c(C)c1`, the Inhibition in the experiment with Plasmodium falciparum [1] is on record as 100%; with Plasmodium falciparum [2] it was 100%; in the experiment with HepG2, 28%.

On to `COc1ccc(C(=O)NCC(C)(C)c2nc(-c3ccc(Cl)c(O)c3)c(-c3ccncc3)[nH]2)cc1OCCN(C(C)C)C(C)C.Cl`, for which the figures for the Inhibition in the experiment with Plasmodium falciparum [1], in the experiment with Plasmodium falciparum [2] and in the experiment with HepG2 were 100%, 96% and 62%, respectively.

For `O=C(Nc1nc(-c2ccccn2)cs1)c1ccc(Br)s1`, the Inhibition is reported as 96% in the experiment on Plasmodium falciparum [1], 84% with Plasmodium falciparum [2] and 40% in the experiment with HepG2.

Take `COc1ccc(-c2ccc(NC(=O)c3cccc(C#N)c3)cc2)cc1CN1CCC(O)CC1.O=C(O)C(F)(F)F`: the Inhibition in the experiment on Plasmodium falciparum [1] is recorded as 100%; in the experiment with Plasmodium falciparum [2], 84%; with HepG2, 21%.

`Cc1cccc2nc(-c3ccc(-c4cccc(NC(=O)c5cncn5C)c4)cc3)[nH]c12`: the Inhibition was 100% in the experiment on Plasmodium falciparum [1], 1% with Plasmodium falciparum [2] and 2% in the experiment on HepG2.

With `Cc1ccc(CNC(=O)[C@H](Cc2ccccc2)Nc2cc(C)nc(Nc3ccccc3)n2)cc1.O=C(O)C(F)(F)F`, the Inhibition in the experiment on Plasmodium falciparum [1] worked out at 100%; in the experiment with Plasmodium falciparum [2] it was 91%; in the experiment with HepG2, 16%.

On to `Cl.Nc1nc(Nc2cccc(O)c2)nc2ccccc12`, for which the Inhibition in the experiment on Plasmodium falciparum [1] is given as 96%; in the experiment with Plasmodium falciparum [2], 79%; in the experiment on HepG2, 25%.
